The nature of assay [1]: small molecules captured by biotinylated probe aFSTL3 – biochemical, small-molecule microarray, fluorescence 635/667, stem cell growth factor project, primary screen (AID 1064).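 Further: measures binding of the biotinylated anti-FSTL3 antibody to printed compounds.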 Particulars: higher = more signal.
Assay [2] can be described thus: binders from COS7 lysate, DM2A8 probe, primary screen, torsin A project, cell lysate, small-molecule microarray, fluorescence 635/667 (AID 1065). Particulars: higher = more signal, COS7 lysate expressing mutant human TOR1A.
A short description of assay [3]: small molecules captured by biotinylated probe aFGF2 – biochemical, small-molecule microarray, fluorescence 635/667, stem cell growth factor project, primary screen (AID 1067).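 Further: measures binding of biotinylated aFGF2 protein to printed compounds on slides; z-score merges feature fluorescence and signal-to-noise across triplicate slides.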 Particulars: higher = more signal.
Assay [4] in a line: small molecules captured by biotinylated probe aFGF10 – biochemical, small-molecule microarray, fluorescence 635/667, stem cell growth factor project, primary screen (AID 1071).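 Further: score merges 667 nm spot intensity and signal to noise from triplicate slides.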 Particulars: higher = more signal.
The target in assay [5] is Neurogenic locus notch homolog protein 2 (Homo sapiens) (UniProt Q04721). Kind of assay: small molecules binding Notch2 protein – biochemical, small-molecule microarray, 635 nm fluorescence, stem cell growth factors, primary screen (AID 1073). Particulars: higher = more signal.
Assay [6] addresses Pro-neuregulin-1, membrane-bound isoform (Homo sapiens) (UniProt Q02297). Kind of assay: small molecules binding neuregulin-1 protein – biochemical, small-molecule microarray, fluorescence 635/667, psychiatric disease protein project, primary screen (AID 1075).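 Further: score combines 667 nm spot fluorescence with signal to noise.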 Particulars: NRG1 binding, 635 nm fluorescence, higher = more signal.
Assay [7] deals with Neuregulin-1 EGF-like domain. Kind of assay: small molecules binding NRG1 EGF domain – biochemical, small-molecule microarray, 635 nm fluorescence, primary screen (AID 1081).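 Further: binding of the protein to compounds printed on small-molecule microarray slides.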 To be noted: higher = more signal.
Assay [8] can be described thus: FRG1 expression reporter modulators in myotubes – cell-based, C2C12 myotubes, firefly/Renilla luciferase, luminescence, FRG1 inhibition for FSHD, primary screen (AID 1084). Particulars: FRG1 promoter luciferase, higher = more signal, called active from +8 up or from −8 down.
Assay [9] can be described thus: small molecules captured by biotinylated probe aFST – biochemical, small-molecule microarray, fluorescence 635/667, stem cell growth factor project, primary screen (AID 1086).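 Further: score merges 667 nm fluorescence with signal-to-noise of each printed compound spot.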 Particulars: higher = more signal.
Assay [10] can be described thus: binders of probe aHhip on microarray, primary screen, stem cell growth factor project, biochemical, small-molecule microarray, fluorescence 635/667 (AID 1087).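 Further: score merges spot fluorescence at 667nm with spot signal to noise ratio.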 To be noted: higher = more signal.

Here are results for 13 compounds from PubChem BioAssay.

Active and inactive are the calls of the source.

Pro-neuregulin-1, membrane-bound isoform (Homo sapiens), sequence (Q02297 whole entry, looked up, the tested form may be a part, canonical isoform): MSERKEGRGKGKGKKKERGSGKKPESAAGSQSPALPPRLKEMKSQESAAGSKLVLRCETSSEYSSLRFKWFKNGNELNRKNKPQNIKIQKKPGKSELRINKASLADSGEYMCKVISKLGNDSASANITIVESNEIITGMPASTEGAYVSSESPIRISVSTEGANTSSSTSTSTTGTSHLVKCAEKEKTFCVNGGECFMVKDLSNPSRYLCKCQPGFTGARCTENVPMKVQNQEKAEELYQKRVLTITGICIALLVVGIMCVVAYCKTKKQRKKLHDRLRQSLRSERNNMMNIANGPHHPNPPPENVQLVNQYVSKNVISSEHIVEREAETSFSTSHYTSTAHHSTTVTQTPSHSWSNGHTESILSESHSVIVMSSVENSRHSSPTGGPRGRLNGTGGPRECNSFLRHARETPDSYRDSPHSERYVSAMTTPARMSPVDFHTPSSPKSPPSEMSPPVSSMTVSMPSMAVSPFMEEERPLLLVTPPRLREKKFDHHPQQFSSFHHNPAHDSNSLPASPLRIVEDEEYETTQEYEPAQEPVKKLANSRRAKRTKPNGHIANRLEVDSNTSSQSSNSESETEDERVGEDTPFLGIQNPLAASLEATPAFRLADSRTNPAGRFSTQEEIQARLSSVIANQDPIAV
Neurogenic locus notch homolog protein 2 (Homo sapiens), sequence (Q04721 whole entry, looked up, canonical isoform): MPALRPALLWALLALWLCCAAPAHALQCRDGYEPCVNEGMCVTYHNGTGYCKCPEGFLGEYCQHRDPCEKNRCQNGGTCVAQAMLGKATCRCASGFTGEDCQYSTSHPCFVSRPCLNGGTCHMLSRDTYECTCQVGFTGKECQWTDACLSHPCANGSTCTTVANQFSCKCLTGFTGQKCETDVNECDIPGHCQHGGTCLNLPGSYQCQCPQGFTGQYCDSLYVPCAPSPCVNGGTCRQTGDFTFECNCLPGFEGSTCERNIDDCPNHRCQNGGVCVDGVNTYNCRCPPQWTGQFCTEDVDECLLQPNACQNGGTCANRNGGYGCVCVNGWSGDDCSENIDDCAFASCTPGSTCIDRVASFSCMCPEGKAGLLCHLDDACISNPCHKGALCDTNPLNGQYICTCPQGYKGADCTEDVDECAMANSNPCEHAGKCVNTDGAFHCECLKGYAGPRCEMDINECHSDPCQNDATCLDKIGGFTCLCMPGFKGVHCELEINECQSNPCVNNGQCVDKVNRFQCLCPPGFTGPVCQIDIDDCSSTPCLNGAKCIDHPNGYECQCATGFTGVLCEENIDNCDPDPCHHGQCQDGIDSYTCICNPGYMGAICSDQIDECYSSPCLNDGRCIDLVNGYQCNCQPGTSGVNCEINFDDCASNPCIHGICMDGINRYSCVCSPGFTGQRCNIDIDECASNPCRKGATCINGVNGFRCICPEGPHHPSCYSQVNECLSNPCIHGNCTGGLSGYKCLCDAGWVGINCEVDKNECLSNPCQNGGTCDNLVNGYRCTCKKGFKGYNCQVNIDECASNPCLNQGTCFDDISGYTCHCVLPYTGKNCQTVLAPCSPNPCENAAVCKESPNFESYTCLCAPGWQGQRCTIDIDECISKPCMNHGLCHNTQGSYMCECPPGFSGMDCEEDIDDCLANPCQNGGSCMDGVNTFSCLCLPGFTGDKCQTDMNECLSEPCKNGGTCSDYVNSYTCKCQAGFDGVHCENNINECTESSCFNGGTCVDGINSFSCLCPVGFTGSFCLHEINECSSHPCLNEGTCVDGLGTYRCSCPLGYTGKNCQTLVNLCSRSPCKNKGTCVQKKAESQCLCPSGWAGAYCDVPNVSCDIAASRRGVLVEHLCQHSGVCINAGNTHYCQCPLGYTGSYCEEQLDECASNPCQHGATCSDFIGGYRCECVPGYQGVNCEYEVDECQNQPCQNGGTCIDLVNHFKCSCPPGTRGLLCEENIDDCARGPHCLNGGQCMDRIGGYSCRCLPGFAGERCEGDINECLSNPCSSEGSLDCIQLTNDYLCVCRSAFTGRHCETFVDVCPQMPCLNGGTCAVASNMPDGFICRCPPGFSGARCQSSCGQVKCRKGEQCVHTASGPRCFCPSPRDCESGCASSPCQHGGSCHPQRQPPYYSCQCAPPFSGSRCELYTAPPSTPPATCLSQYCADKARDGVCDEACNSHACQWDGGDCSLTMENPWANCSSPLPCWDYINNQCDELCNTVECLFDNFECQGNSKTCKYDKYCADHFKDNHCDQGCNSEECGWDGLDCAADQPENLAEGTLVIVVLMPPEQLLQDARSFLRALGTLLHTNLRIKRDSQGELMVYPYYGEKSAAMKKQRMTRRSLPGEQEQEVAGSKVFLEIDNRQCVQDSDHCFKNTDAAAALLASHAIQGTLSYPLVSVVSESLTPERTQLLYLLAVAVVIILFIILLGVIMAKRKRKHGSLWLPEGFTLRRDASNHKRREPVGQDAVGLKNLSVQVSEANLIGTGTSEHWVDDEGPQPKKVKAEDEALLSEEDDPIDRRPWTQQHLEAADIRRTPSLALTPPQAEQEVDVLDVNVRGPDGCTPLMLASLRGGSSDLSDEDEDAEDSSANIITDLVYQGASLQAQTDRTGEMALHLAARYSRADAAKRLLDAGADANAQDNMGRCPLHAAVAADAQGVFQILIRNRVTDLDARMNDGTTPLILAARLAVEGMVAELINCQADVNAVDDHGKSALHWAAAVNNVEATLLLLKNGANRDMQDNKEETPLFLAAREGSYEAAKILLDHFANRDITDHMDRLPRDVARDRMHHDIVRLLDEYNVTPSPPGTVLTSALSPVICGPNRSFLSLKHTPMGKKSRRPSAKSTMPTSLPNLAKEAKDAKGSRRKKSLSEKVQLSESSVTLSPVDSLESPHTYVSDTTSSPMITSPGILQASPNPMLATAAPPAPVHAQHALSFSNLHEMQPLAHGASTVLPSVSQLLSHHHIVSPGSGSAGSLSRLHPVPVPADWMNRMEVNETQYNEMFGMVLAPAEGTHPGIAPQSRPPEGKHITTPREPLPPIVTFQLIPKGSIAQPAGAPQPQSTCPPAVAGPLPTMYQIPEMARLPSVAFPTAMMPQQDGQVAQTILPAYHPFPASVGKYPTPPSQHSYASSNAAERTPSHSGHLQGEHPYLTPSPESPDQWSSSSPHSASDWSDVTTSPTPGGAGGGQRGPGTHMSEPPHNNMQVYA

Consider `O=C1CCCC2OC12C(O)CCc1ccccc1` (stereo not given), for which the composite z-score in assay [1] was -0.555; in assay [2], 0.475; in assay [3] it was -0.166; in assay [4], 0.411; in [5] it was 0.455; in [6], -0.333. The composite z-score in assay [7] is -0.251; in assay [9], -0.0128; in [10], -0.226. In [8], the z-score was 0.42 (inactive).
As to `COC(=O)[C@]1(CO)N=C(c2ccc(OCCCO)cc2)O[C@@H]1c1ccccc1N=[N+]=[N-]`, the composite z-score in assay [1] is 0.0947; in assay [2] it was 0.525; in assay [3], -0.0614; in assay [4], -0.0477; in [5], 0.01; in [6], 1.25. Besides, the composite z-score in [7] is 0.938; in [9] it was 0.138; in assay [10] it was -0.39. In addition, the z-score in [8] was 2.29 (inactive).
With `C=CCOC(=O)[C@H]1[C@@H]2C(=O)O[C@@H](c3ccccc3)[C@@H](c3ccccc3)N2[C@@H](c2ccc(OCCOC(=O)[C@H]3C[C@H]4C(=O)N5CCC[C@H]5C(=O)N4[C@H]3c3cccc(OCCO)c3)cc2)[C@]12C(=O)Nc1ccc(I)cc12`, the composite z-score in assay [1] was 1.82; in assay [2], 1.9; in [3], 0.522; in assay [4] it was 0.92; in assay [5], 1.47; in assay [6], 2.91. Besides, the composite z-score in [7] was 1.47; in assay [9], 2.63; in assay [10] it was 0.794. The z-score in assay [8] is 1.07 (inactive).
For `CC(C)(C)N1C(=O)[C@H]2[C@H]3[C@H](O)[C@H](O)CC(=NO[C@@H]4O[C@H](CO)[C@@H](O)[C@H](O)[C@H]4O)[C@@H]3CC[C@H]2C1=O`, the composite z-score in assay [1] was -0.549; in assay [2], -0.151; in assay [3], -0.0854; in assay [4], 0.705; in assay [5] it was 0.572; in assay [6], 0.722. Also, the composite z-score was 1.08 in [7], 0.135 in assay [9] and -0.0994 in assay [10]. The z-score in [8] is 0.677 (inactive).
On to `C[C@H]1Cc2c(-c3ccccc3)nc3c(c2CO1)CN(CCOc1ccccc1)CC3`, for which the composite z-score in assay [1] was -0.635; in assay [2], 0.568; in assay [3], -0.113; in assay [4], 0.739; in [5] it was 1.41; in assay [6] it was 0.135. For the same compound, the composite z-score is 0.991 in assay [7], 0.307 in assay [9] and -0.0708 in assay [10]. In assay [8], the z-score is 0.53 (inactive).
Turning to `COc1ccc([Si](C)(C)[C@H]2[C@H](CC(=O)N3CCC[C@H]3CO)O[C@@]3(C(=O)N(Cc4cccc(N5C(=O)COc6ccccc65)c4)c4ccccc43)[C@@H]2C)cc1`, the composite z-score is -0.126 in [1]; 0.149 in [2]; -0.0148 in assay [3]; 0.893 in [4]; 0.308 in [5]; 0.563 in [6]. The values for the composite z-score in [7], in assay [9] and in [10] were 0.983, -0.0678 and -0.0994, respectively. Besides, the z-score in assay [8] is -4.78 (inactive).
On to `COc1ccc([Si](C)(C)[C@@H]2[C@@H](CCO)O[C@]3(C(=O)N(Cc4ccc(NC(C)=O)cc4)c4ccccc43)[C@H]2C)cc1`, for which the composite z-score is -0.189 in assay [1]; 1.05 in assay [2]; -0.0049 in assay [3]; 1.18 in assay [4]; 1.47 in [5]; 1.66 in assay [6]. Further, the composite z-score in [7] came to 1.24; in assay [9] it was 0.17; in [10] it was 0.0373. For the same compound, in assay [8], the z-score was -4.04 (inactive).
`CC1CC/C=C\[C@H]2OC34C=CCN(Cn5nnc6ccccc65)C(=O)[C@H]3N(CCO)C(=O)[C@@H]4C2C(=O)O1` (stereo not given in full): the composite z-score in assay [1] is 0.398; in assay [2], 1.96; in assay [3], -0.0778; in assay [4], -0.181; in assay [5] it was -1.29; in assay [6], 1.52. In addition, the composite z-score was 1.43 in assay [7], -0.655 in [9] and -0.0324 in assay [10]. In assay [8], the z-score is -0.203 (inactive).
For the compound `C[C@H](c1ccccc1)N1C(=O)[C@H]2[C@H]3[C@H](O)[C@H](O)CC(=O)[C@@H]3CC[C@H]2C1=O`, the composite z-score is -0.019 in assay [1]; 0.242 in assay [2]; -0.0675 in [3]; 0.341 in assay [4]; 0.433 in [5]; -0.117 in assay [6]. In addition, the values for the composite z-score in assay [7], in assay [9] and in [10] were 0.263, 0.0924 and 0.0274, respectively. Moreover, in [8], the z-score is -0.243 (inactive).
Turning to `CCCNC(=O)OC[C@H]1O[C@H](CCON=C2[C@H]3CCn4c(=O)n(-c5ccccc5)c(=O)n4[C@H]3[C@H](O)[C@@H]3O[C@H]23)C=C[C@@H]1Oc1ccc(OC)cc1`, the composite z-score in [1] was -0.362; in assay [2], 0.447; in [3], -0.0885; in [4] it was 0.406; in assay [5], 0.774; in assay [6], -0.248. Also, the results for the composite z-score in [7], in assay [9] and in assay [10] were 0.0894, 0.214 and -0.0994, respectively. Further, the z-score in assay [8] is -0.257 (inactive).
As for `COc1ccc(COC(=O)NN=C2C[C@@H](O)[C@@H](O)[C@@H]3[C@@H]4C(=O)N(c5ccc(F)cc5F)C(=O)[C@@H]4CC[C@@H]23)cc1`, the composite z-score in assay [1] is 0.827; in assay [2], 0.515; in assay [3] it was -0.0342; in [4] it was -0.299; in assay [5] it was -0.392; in assay [6] it was 0.0565. For the same compound, the composite z-score in assay [7] is -1.13; in assay [9] it was 0.562; in assay [10] it was 0.168. For the same compound, the z-score in assay [8] was -0.138 (inactive).
Consider `CCOC(=O)C[C@H]1[C@H](OC(=O)c2cc3ccccc3oc2=O)[C@@H](NC(=O)c2ccc3ccccc3n2)c2cc(OCCCO)ccc2N1C(=O)c1ccccc1`, for which the composite z-score in assay [1] was -0.189; in [2], 0.459; in [3] it was -0.0455; in [4] it was 0.706; in [5], 0.302; in assay [6], 0.0269. Further, the results for the composite z-score in [7], in assay [9] and in [10] were 0.736, 0.353 and -0.383, respectively. Besides, the z-score in assay [8] is 0.331 (inactive).
Turning to `Cc1cc(C)c(-c2cc([C@H](C)ON=C3[C@H]4CCn5c(=O)n(-c6ccccc6)c(=O)n5[C@H]4[C@H](O)[C@@H]4O[C@H]34)on2)c(C)c1`, the composite z-score was -0.437 in assay [1]; 1.55 in assay [2]; 0.0168 in assay [3]; 0.481 in [4]; 0.471 in assay [5]; 0.463 in assay [6]. The figures for the composite z-score in assay [7], in [9] and in [10] were 0.0257, 0.484 and 0.0024, respectively. Further, the z-score in [8] was -0.793 (inactive).
